Source: PubChem BioAssay (several laboratories)
Rows were chosen to be rich in hits. Some 5.1% of all compounds tested hit in one or more screens of this group.
S1P4 ag – activates the human S1P4 receptor | O95977 | S1P4-expressing cell line, agonist reporter assay | activation, % at 4.98 µM | 220,000 compounds, 0.35% hits | AID 1509; in the data active = activation above about 11%
Target sequence (O95977 whole entry, looked up): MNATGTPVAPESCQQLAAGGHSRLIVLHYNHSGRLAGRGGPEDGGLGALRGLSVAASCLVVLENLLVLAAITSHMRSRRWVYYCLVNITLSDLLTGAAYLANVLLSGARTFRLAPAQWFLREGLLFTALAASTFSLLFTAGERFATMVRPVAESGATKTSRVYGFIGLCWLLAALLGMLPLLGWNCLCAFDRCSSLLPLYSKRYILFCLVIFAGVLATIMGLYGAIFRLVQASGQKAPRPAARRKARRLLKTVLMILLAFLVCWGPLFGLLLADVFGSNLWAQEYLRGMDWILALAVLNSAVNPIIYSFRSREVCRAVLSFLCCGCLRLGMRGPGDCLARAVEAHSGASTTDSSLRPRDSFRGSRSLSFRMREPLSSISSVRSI
S1P4 antag – blocks the human S1P4 receptor | inhibition, % at 4.98 µM | S1P4-expressing cells, antagonist mode, reporter read-out | AID 1510 | 220,000 compounds, 0.26% hits | O95977; in the data active = inhibition above about 29%
S1P3 antagonist – S1P3 (human) receptor antagonism | Q99500 | CHO S1P3 NFAT-BLA reporter, FRET fluorescence, antagonist mode | inhibition, % at 4.98 µM | 170,000 compounds, 0.27% hits;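 active = inhibition above the plate cutoff, the mean inhibition of test wells on that plate plus 3 SD, cut at about 28% in these data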;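 also: cells challenged with S1P at its EC80 of 0.8 µM; blue over green emission ratio from cleaved BLA substrate after 4 h stimulation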
RAM network inh – blocks the yeast RAM network; inhibition, % at 50 µM; S. cerevisiae dse1pr::URA3 reporter, 5-FOA growth OD615, 2 d; analog-sensitive cbk1-as2 kinase mutant strain; AID 868; 190,000 compounds, 1.8% hits;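 active = inhibition above a set limit, 3 SD over mean compound inhibition, cut at about 8.4% in these data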;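 also: inhibition rescues growth on 5-FOA so higher OD means more RAM inhibition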
Cl transport mod – modulators of human KCC2 chloride dependent transport; AID 1456; Q9H2X9; 190,000 compounds, 2.2% hits; B-score of Tl+ flux slope (higher = more flux/activation; lower = inhibition) at 10 µM; KCC2 cells, thallium flux FluoZin-2 fluorescence;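 active = thallium flux slope and its plate-corrected score both differing from the plate sample mean at a set confidence after two filtering rounds, in either direction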;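 also: slope of fluorescence scaled to starting intensity during 10 to 20 s after thallium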
ROMK primary – modulators of human ROMK potassium channel | 130,000 compounds, 2% hits | B-score at 10 µM | Tet-inducible ROMK, thallium flux fluorescence; actives lie on both sides;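 active = signal ratio slope over the read window, or its plate-corrected B-score, at least 3 SD from the plate mean, either direction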;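 also: B-score of the F/F0 ratio slope over 7 to 12 s after thallium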
ROMK retest – confirmation of human ROMK potassium channel modulators; normalized thallium flux (F/F0 slope) at 10 µM; AID 1917; ROMK thallium flux, fluorescence ratio; stronger effect = lower value; shares compounds with ROMK primary; 3,000 compounds, 54% hits;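 active = Flux at 10 µM at least 3 SD below or above vehicle control mean in one or both replicates; inconclusive = no clear call, values can overlap the other calls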
Numbers stand for hits; - = inactive; ? = inconclusive; . = not tested or not shown.

SMILES | S1P4 ag | S1P4 antag | S1P3 antagonist | RAM network inh | Cl transport mod | ROMK primary | ROMK retest
Cc1nc(SCC(=O)c2ccc(F)c(F)c2)[nH]c(=O)c1Oc1ccc(F)cc1 | - | - | - | . | - | . | .
N#C/C(=C\c1ccccc1)c1nc2ncccc2[nH]1 | - | - | . | - | - | -2.5 | 0.053
CCN(CC)S(=O)(=O)c1cccc2cccnc12 | - | - | . | - | - | - | .
CC1=C(C(=O)OC2CCCCC2)C(c2ccco2)C2=C(CC(C)(C)CC2=O)N1 (stereo not given) | - | - | - | - | - | . | -
Cc1ccc(C2=NOC(=O)/C2=C\c2ccc(C)o2)cc1 | - | - | - | . | - | -3.7 | 0.039
FC(F)Oc1ccc(NC(=S)NCC2COc3ccccc3O2)cc1 (stereo not given) | - | - | - | - | - | - | .
C=CCn1c(SCc2ccc(C(=O)Nc3nccs3)cc2)nnc1-c1ccc(C)c(Cl)c1 | - | - | - | - | - | . | -
O=c1c2ccccc2nc2n1C(CBr)CN2 (stereo not given) | - | - | - | . | . | . | .
O=C(Cc1ccc(Cl)cc1)Nc1cccc(-c2nnc(-c3ccco3)o2)c1 | - | - | . | - | - | - | .
O=C(NCCO)C1CCN(C(=O)c2ccc(-c3ccccc3)cc2)CC1 | - | - | - | - | . | . | .
O=C(CCOc1ccccc1)Nc1nnc(-c2ccc3c(c2)OCCO3)o1 | - | - | - | - | - | - | .
Cn1nc(-c2ccc(Cl)cc2)c2cc(C(=O)NCCCN3CCCC3)sc21 | - | - | - | - | . | . | 0.059
O=C(c1ccc(-c2cc(Cl)ccc2Cl)o1)N1CCOCC1 | - | - | - | - | - | -3.5 | 0.063
Cn1cnc(S(=O)(=O)NCc2ccccc2)c1 | - | - | - | - | - | - | .
CCOC(=O)C1=C(C)NC(C)=C(C(=O)OCC)C1/C=C/c1ccccc1 | - | - | . | - | . | . | .
COc1ccc(N2CCN(C(c3cc(OC)ccc3OC)c3nnnn3CC3CCCO3)CC2)cc1 (stereo not given) | - | - | . | - | - | . | .
COc1ccc(N=Cc2c(O)c3ccccc3n2C(C)=O)cc1 | - | - | - | . | - | . | 0.0335
Cc1noc(C)c1CSCC(=O)N1CCN(c2ccc([N+](=O)[O-])cc2)CC1 | - | - | . | - | - | -4.3 | 0.042
COc1ccc(-c2ccc(-c3noc(C)n3)c(OC)n2)cc1 | - | - | - | - | . | . | .
Cc1oc(-c2ccccc2F)nc1CN1CCC(C(=O)NC2CCCCCCC2)CC1 | - | - | - | - | - | -4.6 | 0.058
C/C=C/C(=O)N(CC)c1ccccc1C | - | - | - | . | - | . | .
O=C(Nc1ccc(C(F)(F)F)cc1)N1CCN(c2ccnc3cc(Cl)ccc23)CC1 | - | - | - | . | - | - | .
COc1cccc(CNC(=O)CSCc2cnn(-c3ccccc3)c2-n2cccc2)c1OC | - | - | . | - | - | -3.33 | -
CC(C)(O)C#Cc1ccc(C(=O)N2CCN(c3ccc(Cl)cc3)CC2)cc1 | - | - | - | - | - | . | .
COc1ccc(OC)c(/C=N/NC(=O)CSc2cc(C)nc3c(OC)cccc23)c1 | - | - | - | - | - | - | .
SMILES | S1P4 ag | S1P4 antag | S1P3 antagonist | RAM network inh | Cl transport mod | ROMK primary | ROMK retest
Cc1nnc(SCC(=O)Nc2nccs2)s1 | - | - | - | - | - | . | .
CN(C)/C=N/c1c(C#N)cnn1-c1ncnc2sc(-c3ccccc3)cc12 | - | - | - | - | - | . | 0.0628
NC(=O)c1ccc2c(c1)S(=O)(=O)c1ccccc1C2=O | - | - | - | . | - | . | .
CC1CCC(C(C)C)C(OC(=O)Cn2c(-c3ccc(Br)cc3)[n+](C)c3ccccc32)C1 (stereo not given) | - | - | - | - | - | -6.8 | 0.044
O=C(NCC1CCCO1)C(c1ccc(F)cc1)N(CC1CCCO1)C(=O)c1ccc(-c2ccccc2)[nH]1 (stereo not given) | - | - | - | - | - | -3.16 | 0.0595
CCn1c2ccccc2n2c(=O)c(=O)n(CC(=O)Nc3ccc(C(C)C)cc3)nc12 | - | - | - | - | - | - | .
CSc1ccccc1NC(=O)COC(=O)c1ccccc1Cc1ccccc1 | - | - | - | - | - | - | .
O=C(CNS(=O)(=O)c1ccc(Br)s1)NC1CCCc2ccccc21 (stereo not given) | - | - | - | - | - | -3.81 | 0.0668
Oc1c(Br)cc(Cl)cc1C=Nc1ccc(N2CCOCC2)cc1 | - | - | - | - | - | - | .
Cc1ccc(N(CCC(=O)Nc2nnc(C3CC3)s2)S(=O)(=O)c2ccccc2)cc1 | - | - | - | - | - | - | .
COc1ccc(/C=C/C(=O)NC(=S)NN2CCCCC2c2cccnc2)cc1OC (stereo not given) | - | - | - | - | - | . | .
BrC(/C=N/N1CCN(Cc2ccccc2)CC1)=C/c1ccccc1 | - | - | - | . | - | . | .
O=C(CCC1CCCCC1)NCc1ccc(F)cc1 | - | - | - | - | - | - | .
COc1ccccc1C1CCN(c2cc(O)ccc2[N+](=O)[O-])CC1 | - | - | - | . | . | . | -
O=C(/C=C/c1cn(CC(O)CN2CCOCC2)c2ccccc12)c1cccs1 (stereo not given) | - | - | - | . | - | . | 0.039
Cc1nc(SCC(=O)N(C)Cc2ccco2)c2c(C)c(C)sc2n1 | - | - | - | - | - | . | -
c1nnc(NC2=NCCC2)s1 | - | - | . | - | - | 1.55 | -
CCCN(CCC)C(=O)c1cc2c(=O)[nH]c3ccc(C)cc3c2s1 | - | - | - | - | - | -4.2 | -
O=C(NCc1ccncc1)c1ccc(Br)cc1 | - | - | - | - | - | . | .
Cc1ccc(/C=C(\C#N)C(=O)NCCN2CCOCC2)cc1 | - | - | - | - | - | -3.15 | 0.0597
CC1CCCN(c2nc3ccccc3nc2C(C#N)S(=O)(=O)c2cccs2)C1 (stereo not given) | - | - | . | - | - | -4.53 | 0.059
CNC(=O)c1[nH]cnc1C(=O)Nc1ccc(OC)cc1 | - | - | - | . | - | 3.4 | -
CC(C)Cn1c(=O)[nH]c(=O)c2c(C(F)(F)F)cc(-c3ccccc3)nc21 | - | - | - | . | - | . | .
Cc1ccc(OCC(=O)Nc2ccc(CN3CCCCC3)cc2)c(C)c1 | - | - | - | - | - | - | .
O=C(Nc1nnc(-c2ccc(Cl)cc2)o1)c1nc2ccccc2s1 | - | - | . | - | . | . | .
Nc1nonc1C(=O)NCCNCc1ccccc1OCc1ccc(F)cc1 | - | - | . | - | - | . | 0.062
